Measured values taken from PubChem BioAssay AID1240 (Sanford-Burnham Center for Chemical Genomics, 2008).
Among all 50,000 compounds or so, about 800 (1.6%) showed an effect of 50% or more. The list comes from a sample in which strong results are over-represented; it also holds similar structures and randomly drawn compounds.

Molecular target: Bcl-2-like protein 10 (Homo sapiens) (UniProt Q9HD36)
Assay: TR3 peptide-Bcl-B binding displacers, biochemical primary FP assay, phenotype converters (AID 1240);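 also: 0% = Bcl-B with tracer peptide and DMSO and 100% = tracer peptide lacking Bcl-B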
Conditions: GST-Bcl-B / FITC-TR3 peptide fluorescence polarization; stronger effect = higher value; compound at 3.75 mg/L

Sequence of Bcl-2-like protein 10 (Homo sapiens) (Q9HD36 whole entry, looked up): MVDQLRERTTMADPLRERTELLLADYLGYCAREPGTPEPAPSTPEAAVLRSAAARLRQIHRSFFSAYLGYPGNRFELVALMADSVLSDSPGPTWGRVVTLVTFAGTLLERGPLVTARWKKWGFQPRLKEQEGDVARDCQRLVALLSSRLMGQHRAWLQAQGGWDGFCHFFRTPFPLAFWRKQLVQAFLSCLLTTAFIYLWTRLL

Going from Cc1c(NC(=O)/C=C/c2cn(-c3ccccc3)nc2-c2ccccc2)c(=O)n(-c2ccccc2)n1C to Cc1c(NC(=O)/C=C/c2cn(-c3ccccc3)nc2-c2ccc(F)cc2)c(=O)n(-c2ccccc2)n1C, the displacement falls from 70% to 12.2%.

Going from Cc1c(NC(=O)/C=C/c2ccccc2)c(=O)n(-c2ccccc2)n1C to O=C1OC(Nc2ncccn2)(c2ccccc2)c2ccccc21 (stereo not drawn), the displacement falls from 2.7% to -7.3%.

First: COc1ccc(C(=O)N2CCN(Cc3ccccc3F)CC2)cc1OC
Second: COc1ccc(C(=O)N2CCN(Cc3ccccc3C)CC2)cc1OC
The displacement of the first is higher: 56% for the first, -1% for the second.

Going from COc1ccc(C(=O)N2CCN(Cc3cccc4ccccc34)CC2)cc1OC to COc1ccc(C(=O)N2CCN(Cc3cccc(Oc4ccccc4)c3)CC2)cc1OC, the displacement rises from -5.2% to 6.4%.

First: COc1cc(C(=O)N2CCN(Cc3cccc(Oc4ccccc4)c3)CC2)cc(OC)c1OC
Second: O=C(c1ccccc1)N1CCN(Cc2cccc(Oc3ccccc3)c2)CC1
The displacement of the first is higher: 132% for the first, -8.8% for the second.

Compared with CC(=O)SCCC(=O)N1CCn2c3c(c4cc(C)ccc42)CCCC31 (stereo not drawn), CN1CCN(CC(=O)N2CCn3c4c(c5cc(C6CCCCC6)ccc53)CCCC42)CC1 (stereo not drawn) is higher in displacement: 14.3% for the first, 60.9% for the second.

Going from CCn1c2c(c3cc(C4CCCCC4)ccc31)CCCC2O (stereo not drawn) to O=C1c2ccccc2C(=O)c2c(NC3CCCCC3)cccc21, the displacement falls from 2.5% to -2.9%.

Compared with O=C(Nc1ccc(Cl)cc1)Nc1ccc([N+](=O)[O-])cc1Br, O=C(NCc1ccncc1)c1ccc(Cl)cc1 is lower in displacement: 3.9% for the first, -3.5% for the second.

Going from CCCC(=O)Nc1ccc2c(c1)Cc1ccccc1-2 to CC(C)CNC(=O)c1cccc(NC(=O)CN2C(=O)c3ccccc3C2=O)c1, the displacement rises from -1.1% to 13.8%.

First: O=C(N/N=C/c1cccnc1)c1ccco1
Second: O=C(COc1cccc2ccccc12)NCc1cccnc1
The displacement of the first is higher: 18.4% for the first, 8.3% for the second.

First: O=C1OC(c2ccc(NC(=O)C(F)(F)F)cc2)(c2ccc(NC(=O)C(F)(F)F)cc2)c2ccccc21
Second: O=C1c2ccccc2-c2onc3ccc(Nc4cccc([N+](=O)[O-])c4)c1c23
The displacement of the first is lower: 4.8% for the first, 24.2% for the second.

Compared with O=S(=O)(c1ccc2ccccc2c1)N1CCC(Cc2ccccc2)CC1, O=C1c2ccccc2-c2onc3c(N4CCN(c5ccccc5)CC4)ccc1c23 is higher in displacement: -21.4% for the first, -8.2% for the second.

First: O=C(CCN1C(=O)c2ccccc2C1=O)Nc1ccccc1C(=O)N1CCOCC1
Second: Cc1ccc(N2CCCCC2)c2c1C(=O)c1ccccc1C2=O
The displacement of the first is higher: 10% for the first, 1.1% for the second.

Going from O=C1CNC(=O)c2c(ncn2Cc2ccccc2)N1 to O=c1oc(-c2ccco2)nc2ccccc12, the displacement rises from -13.2% to 15.9%.

Compared with O=C1c2ccccc2-c2onc3ccc(NC4CCCCC4)c1c23, O=C1c2ccccc2-c2onc3ccc(N4CCCCC4)c1c23 is higher in displacement: 59.4% for the first, 145% for the second.

Going from CCSc1sc(CC)cc1C(=O)O to C/C(=N/NC(=O)COc1cccc(Cl)c1)c1ccccc1O, the displacement falls from 15.4% to 9.1%.

Compared with O=c1oc(-c2ccco2)nc2cc(Cl)ccc12, O=c1oc(-c2ccco2)nc2ccc(Cl)cc12 is lower in displacement: 56% for the first, 13.6% for the second.

Compared with C(=C\c1ccco1)/C=N/Nc1nnc2c(n1)[nH]c1ccccc12, CCOc1ccc(C(=O)Nc2ccc(O)c(-c3nc4ccccc4s3)c2)cc1Cl is higher in displacement: -1.8% for the first, 6.3% for the second.

Going from O=c1c2c(nc3cc(-c4cccc(Cl)c4)[nH]n13)CCS2 to O=c1c2c(nc3cc(-c4cccc(F)c4)[nH]n13)CCS2, the displacement falls from 34.8% to 9.2%.

Going from Cc1ccc(-c2cc3nc4c(c(=O)n3[nH]2)SCC4)cc1 to O=c1c2c(nc3cc(-c4ccc(I)cc4)[nH]n13)CCS2, the displacement rises from -4.6% to 97.5%.

Going from O=c1c2c(nc3cc(-c4ccc(Cl)cc4)[nH]n13)CCS2 to O=c1c2c(nc3cc(-c4ccc(Br)cc4)[nH]n13)CCS2, the displacement falls from 115% to -9.1%.

Compared with Cc1cc(C)c(NC(=O)c2ccccc2[N+](=O)[O-])c(C)c1, COc1ccc(/C=C2\C(=O)NC(=O)N(c3cccc(Br)c3)C2=O)c(C)c1 is lower in displacement: 13.5% for the first, -5.7% for the second.

Going from CC(=O)NC(NC(C)=O)c1ccc(F)cc1 to COc1ccc(/C=C2\C(=O)NC(=O)N(c3ccc(F)cc3)C2=O)cc1OC, the displacement falls from -2.4% to -27.7%.

Compared with COc1ccc(/C=C2\C(=O)NC(=S)N(c3cccc(Br)c3)C2=O)c(OC)c1, COc1ccc(/C=C2\C(=O)NC(=O)N(c3cccc(Br)c3)C2=O)c(OC)c1 is higher in displacement: -0.7% for the first, 122% for the second.

First: CCOc1ccc(N2C(=O)NC(=O)/C(=C\c3ccc(N(CC)CC)cc3OC)C2=O)cc1
Second: CCN(CC)c1ccc(/C=C2\C(=O)NC(=O)N(c3ccc(OC)cc3)C2=O)c(OC)c1
The displacement of the first is higher: 55.1% for the first, 10% for the second.

Compared with COc1cc(/C=C2\C(=O)NC(=O)N(c3cccc(Br)c3)C2=O)cc(Cl)c1O, COc1ccc(/C=C2\C(=O)NC(=O)N(c3cccc(Br)c3)C2=O)cc1OC is higher in displacement: 4.4% for the first, 120% for the second.

In the case of CCOc1ccc(/C=C2/C(=O)NC(=O)N(c3ccc(OC)cc3)C2=O)c(OCC)c1, the displacement is reported as -4%.
